Inconclusive results are not listed. A number with no mark means an inactive call. Calls of active or inactive are those of the source. Calls follow the shape of the dose curve; as a rule, active = well fitted curve in the direction sought with a large enough effect; inconclusive = small, poorly fitted or top-dose-only effect, or another doubt; inactive = no such curve, though single readings can be large; an effect the other way counts as inactive or inconclusive.
Experiments:
[1] = tested on: PA-1; assay: Primary qHTS to identify gynecologic anti-cancer compounds using libraries of approved drugs and bioactive compounds (AID 1345084); details: Gynecologic cancer cell panel viability, ATPlite luminescence, 48 h; series mostly up to 57.5 µM; also: nearly all actives have a fitted effect of over 55% in size; as to activity change, negative = cytotoxicity: % is scaled to controls: 0 for no effect and ±100 for the full control effect
Method in brief: (§1)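 Cells, 1,000 per well, were allowed to settle for 16 h at 37 C before compound addition. Five concentrations were tested for 48 h, and viability was read by ATPlite luminescence after 15 min at room temperature.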

[2] = tested on: SKOV3; assay: as above; details: Gynecologic cancer cell panel viability, ATPlite luminescence, 48 h; series mostly up to 57.5 µM
Method in brief: as §1

[3] = tested on: Tov112D; assay: as above; details: Gynecologic cancer cell panel viability, ATPlite luminescence, 48 h; series mostly up to 57.5 µM
Method in brief: as §1

[4] = tested on: Tov-21-G; assay: as above; details: Gynecologic cancer cell panel viability, ATPlite luminescence, 48 h; series mostly up to 57.5 µM
Method in brief: as §1

[5] = qHTS assay to identify inhibitors of the type 1 interferon - major histocompatibility complex class I in skeletal muscle: Counter screen cell viability and HiBit confirmation (AID 1347412); details: iHSKM muscle cells + IFN-b, HiBiT or CellTiter-Glo, 24 h; also: nearly all actives have a fitted effect of over 60% in size
Method in brief: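 Luminescence read-out: Nano-Glo HiBiT lytic signal from C-terminally HiBiT-tagged HLA-B in CRISPR-edited human myoblasts, plus CellTiter Glo ATP as viability counter screen. IFN-beta 4.0 ng/ml; 24 hrs treatment at 37 C, 5% CO2.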
Potency is read from the fitted curve at half-maximal effect.

With `Cc1ccc(-c2ccc3ncc4c(c3n2)n(C2CCN(C(=O)[C@H](C)O)CC2)c(=O)n4C)cn1` the Potency [1] was 0.631 µM (active), the Potency [2] was 1.41 µM (active) and the Potency [3] was 0.0891 µM (active).
Compound `CC1(C)CC[C@@]2(C(=O)O[C@@H]3O[C@H](CO)[C@@H](O)[C@H](O)[C@H]3O)C(C1)C1=CCC3[C@@]4(C)CC[C@@H](O[C@@H]5O[C@H](C(=O)O)[C@@H](O[C@@H]6OC[C@@H](O)[C@H](O)[C@H]6O)[C@H](O[C@@H]6OC[C@](O)(CO)[C@H]6O)[C@H]5O)C(C)(C)C4CC[C@@]3(C)[C@]1(C)C[C@H]2O` (some centres undefined) has an activity change, negative = cytotoxicity [1] of -34.8% [at 11.6 µM], an activity change, negative = cytotoxicity [2] of -2.96% [at 11.6 µM] and an activity change, negative = cytotoxicity [3] of -29.7% [at 11.6 µM].
With `COc1ccc(C2=N[C@@H](c3ccc(Cl)cc3)[C@@H](c3ccc(Cl)cc3)N2C(=O)N2CCNC(=O)C2)c(OC(C)C)c1` the Potency [1] was 14.1 µM (active), the Potency [2] was “inactive” and the Potency [3] was “inactive”.
`C[C@@H]1O[C@@H](O[C@H]2[C@H](O[C@H]3[C@H](O[C@H]4CC[C@@]5(C)C(CC[C@]6(C)C5CC=C5[C@@H]7CC(C)(C)C[C@@H](O)[C@]7(C)CC[C@]56C)[C@@]4(C)CO)O[C@H](C(=O)O)[C@@H](O)[C@@H]3O)OC[C@H](O)[C@@H]2O)[C@H](O)[C@H](O)[C@H]1O` (some centres undefined) gave an activity change, negative = cytotoxicity [1] of -1.53% [at 11.6 µM], an activity change, negative = cytotoxicity [2] of -7.2% [at 11.6 µM] and an activity change, negative = cytotoxicity [4] of -1.97% [at 11.6 µM]. For the same compound, the activity change, negative = cytotoxicity [3] was -12.3% [at 11.6 µM].
With `NC[C@@](O)(c1ccc(Cl)cc1)c1ccc(-c2cn[nH]c2)cc1` the Potency [1] was 15.8 µM (active), the Potency [2] was 20 µM (active) and the Potency [4] was 10 µM (active). The Potency [3] was 25.1 µM (active), the Potency ([5]; HiBiT) was 6.25 µM (active) and the Potency ([5]; Viability) was 8.83 µM (active).
